D2 ag-1 = D2 dopamine receptor (human) agonism | activation, % at 2 µM | 0.53% of 340,000 active | HEK293 T-REx D2 cells, calcium flux agonist mode | P14416 | AID 485358;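 active means activation over 3 SD above normal in the single-dose calcium agonist read, cut at about 30% in these data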; further: 0% is about no effect
Target sequence (P14416 whole entry, looked up): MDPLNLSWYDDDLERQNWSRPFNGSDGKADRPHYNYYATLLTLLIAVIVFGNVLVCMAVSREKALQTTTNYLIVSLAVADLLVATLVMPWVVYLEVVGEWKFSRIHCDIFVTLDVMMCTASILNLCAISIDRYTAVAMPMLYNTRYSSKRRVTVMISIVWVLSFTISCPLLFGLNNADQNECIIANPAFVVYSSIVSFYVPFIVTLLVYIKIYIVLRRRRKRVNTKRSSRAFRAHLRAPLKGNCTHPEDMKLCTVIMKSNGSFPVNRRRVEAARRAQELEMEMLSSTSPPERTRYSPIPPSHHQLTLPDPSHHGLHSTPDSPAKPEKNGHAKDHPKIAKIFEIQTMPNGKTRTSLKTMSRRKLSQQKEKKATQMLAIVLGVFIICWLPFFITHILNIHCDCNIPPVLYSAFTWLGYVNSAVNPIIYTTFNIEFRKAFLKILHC
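In this primary screen, compounds producing a positive calcium signal within 180 s of addition to tetracycline-induced, force-coupled HEK293 Trex D2 cells are flagged; cells are dye-loaded with a no-wash calcium kit beforehand.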
D2 antag = antagonizes the human D2 dopamine receptor | P14416 | HEK293 TREx D2 cells, calcium flux, dopamine EC80 | inhibition, % at 10 µM | 2% of 340,000 active; in the data active means inhibition above about 30%; inactive means below that, where a call was filed; further: 0% is about no effect
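Tetracycline-induced HEK293 TREx cells expressing D2 receptor forced-coupled to calcium signalling, loaded with no-wash calcium dye. Compounds added and calcium flux read 180 s, then dopamine added at EC80 and read a further 180 s.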
D2 PAM-1 = D2 dopamine receptor (human) potentiation; 0.34% of 340,000 active; potentiation, % at 10 µM; HEK293 T-REx D2, calcium flux, EC20 dopamine potentiation;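 active means potentiation over 3 SD above the plate norm, cut at about 30% in these data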; further: 0% is about no effect
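Primary screen. Calcium kinetics in induced HEK293 T-REx D2 cells: compound pre-addition 180 s, EC20 dopamine, 180 s more.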
D2 PAM-2 = potentiates the human D2 dopamine receptor allosterically | P14416 | DiscoveRx D2 beta-arrestin cells, luminescence, 90 min; 100% = 57 uM dopamine signal | potentiation, % (no concentration beside the values) | 0.23% of 360,000 active; in the data active means potentiation above about 50%; inconclusive means mostly about 30% to 49%
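D2 cells co-treated with compound plus 50 nM dopamine (EC20) for 90 min at 37 deg C to detect potentiation. Beta-arrestin recruitment was read as enzyme-fragment luminescence after 1 h at ambient temperature. Full response was set by 57 uM dopamine.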
D2 ag-2 = human D2 receptor agonism in beta-arrestin assay. 0.084% of 360,000 active. P14416. DiscoveRx PathHunter D2 beta-arrestin, luminescence, 90 min; 100% = 57 uM dopamine signal. activation, % (test concentration not listed); in the data active means activation above about 40%; inconclusive means between about 15% and that limit
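DiscoveRx PathHunter D2 beta-arrestin cells (2,100/well) attached overnight, then compound-stimulated 90 min at 37 C in HBSS/10 mM HEPES/0.1% Tween-20 buffer; beta-galactosidase complementation read by luminescence after 1 h at ambient temperature. Dopamine 57 uM final (EC100) as control.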
D3 arrestin ag = confirmation of human D3 dopamine receptor agonists, beta-arrestin; shares compounds with D2 ag-1; DiscoveRx D3 beta-arrestin cells, luminescence, 90 min; Potency, µM (titrated, usually from 76.9 µM), inactives show top-dose activation, actives largely listed as activators; 4% of 2,300 active; AID 720506;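 further: potency means the concentration at half of the fitted maximal effect; 100% = dopamine control response; nearly all actives have a fitted effect of over 70% in size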
D2 ag-3 = D2 receptor agonism, beta-arrestin counterscreen; shares compounds with D2 ag-1; DiscoveRx PathHunter D2 beta-arrestin, luminescence, 90 min; response scale: percent relative to full dopamine signal; Potency, µM (highest dose often 76.9 µM), for the others: at the highest dose activation, usual class: activators; 5.9% of 2,300 active; AID 720507; further: potency means the concentration at half of the fitted maximal effect; % of control where 0% means no effect; nearly all actives have a fitted effect of over 70% in size
The depositor's hits bear a star. A selection: hits, their analogues and other compounds. The true share with any hit is near 2.4%. Unless noted, the call rests on the fitted dose curve; in most records, active means well fitted activation curve with a large enough effect; inconclusive means small, poorly fitted or top-dose-only effect; inactive means flat fitted curve, though single readings scatter.

Screening OC(CNCCc1ccccc1)COc1ccc(OCC(O)CNCCc2ccccc2)cc1 (stereo not given) returned D2 PAM-2 -8, D2 ag-2 4, D3 arrestin ag 11% and D2 ag-3 10%.
`O=C(OCC1CCCO1)c1ccc2c(c1)N(Cc1ccccc1F)C(=O)c1ccccc1S2(=O)=O` (stereo not given) gave D2 ag-1 0 and D2 PAM-1 1.
For COc1ccc(-c2noc(CN3CCN(C(=O)c4cccs4)CC3)n2)c(OC)c1OC the results were D2 ag-1 29, D2 antag -3, D2 PAM-1 -13, D2 PAM-2 -6, D2 ag-2 -9, D3 arrestin ag 1% and D2 ag-3 5%.
For Cc1nnc(N2CCN(C(=O)Nc3cc(F)ccc3F)CC2)c2nn(-c3ccc(Cl)cc3)c(C)c12 the results were D2 ag-1 0 and D2 PAM-1 -16.
Screening COc1cccc(CN2CCC(C(=O)N3CCN(c4ccccc4F)CC3)CC2)c1OC returned D2 ag-1 27, D2 antag -14, D2 PAM-1 9, D2 PAM-2 -8, D2 ag-2 3, D3 arrestin ag 2% and D2 ag-3 8%.
For COc1ccccc1NC(=O)CN1CCN(c2ccccn2)CC1 the results were D2 ag-1 14, D2 antag 50*, D2 PAM-1 12, D2 PAM-2 5, D2 ag-2 inconclusive, D3 arrestin ag 29% and D2 ag-3 inconclusive.
`Fc1ccc(CN2CCCCCC2)c(F)c1` gave D2 ag-1 0, D2 antag 7, D2 PAM-1 -3, D2 PAM-2 -22 and D2 ag-2 -1.
`CC1=C(C(=O)Nc2cc(Cl)ccc2C)C2(CCCCC2)OC1=O` gave D2 ag-1 1 and D2 PAM-1 1.
Screening S=C(Nc1ccc(Br)cc1Cl)N1CCN(c2ccccn2)CC1 returned D2 ag-1 57*, D2 antag -6, D2 PAM-1 -13, D2 PAM-2 -16, D2 ag-2 2, D3 arrestin ag 5% and D2 ag-3 27%.
`Cc1c(Cl)cccc1-c1ccc(CNCCSc2nnnn2-c2ccccc2)o1` gave D2 ag-1 0 and D2 PAM-1 -28.
`O=C(CN1CCN(c2ccccc2)CC1)Nc1ccc2c(c1)OCCO2` gave D2 ag-1 56*, D2 antag 45*, D2 PAM-1 -31, D2 PAM-2 -35, D2 ag-2 14, D3 arrestin ag 15% and D2 ag-3 inconclusive.
`COc1ccc(CN2CCN(C(=O)CC(C)C)CC2)cc1` gave D2 ag-1 38*, D2 antag 23, D2 PAM-1 -4, D2 PAM-2 -8, D2 ag-2 -2, D3 arrestin ag -2% and D2 ag-3 3%.
Screening COc1cccc(CC(=O)OCC(=O)N(C)CC(=O)Nc2ccccc2Cl)c1 returned D2 ag-1 0, D2 antag 6, D2 PAM-1 -4, D2 PAM-2 -11, D2 ag-2 -5, D3 arrestin ag -9% and D2 ag-3 0%.
Screening CCCc1cc(=O)oc2c3c(cc(OCC(=O)N[C@@H](CSC)C(=O)O)c12)OC(C)(C)CC3 returned D2 ag-1 0, D2 antag 5, D2 PAM-1 1, D2 PAM-2 -4 and D2 ag-2 -3.
For CCOC(=O)c1ccc(N2CCN(c3cc(C)ccc3C)CC2)c(NC(=O)Nc2ccc(Cl)cc2)c1 the results were D2 ag-1 0 and D2 PAM-1 7.
Cn1c(=O)oc2cc(S(=O)(=O)N3CCC4(CC3)OCCO4)ccc21 was read as D2 ag-1 2, D2 antag 4, D2 PAM-1 -1, D2 PAM-2 2 and D2 ag-2 0.
For Cc1ccc(N/C(N)=N/c2nc(C)cc(C)n2)cc1 the results were D2 ag-1 80*, D2 antag 31*, D2 PAM-1 -34, D2 PAM-2 -27, D2 ag-2 0, D3 arrestin ag -4% and D2 ag-3 4%.

High-throughput results (PubChem BioAssay)
